In the supplement of paper PMC4466140:

How the values were obtained:
Test in all cases: SPOT peptide array binding signal intensity (averaged, normalized) (arbitrary units (background-subtracted, floor 0; scale differs between SH3 domains)); higher = stronger binding of the SH3 domain to the peptide
AgAbp1 = target: AgAbp1
Summary of the method: (§1)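 GST-SH3 fusions from four yeast species, purified on glutathione Sepharose, were incubated at 10 μg/ml overnight at 4°C on membranes of synthetic 15-mer peptides in which cysteines were replaced with serines. Binding signal is the normalized, background-subtracted spot intensity averaged over replicates, in domain-specific arbitrary units.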

AgBbc1 = target: AgBbc1
Summary of the method: as §1

AgBem1-D1 = target: AgBem1-D1
Summary of the method: as §1

AgBzz1-D1 = target: AgBzz1-D1
Summary of the method: as §1

AgBzz1-D2 = target: AgBzz1-D2
Summary of the method: as §1

AgCyk3 = target: AgCyk3
Summary of the method: as §1

AgFus1 = target: AgFus1
Summary of the method: as §1

AgHof1 = target: AgHof1
Summary of the method: as §1

AgHse1 = target: AgHse1
Summary of the method: as §1

AgLsb1 = target: AgLsb1
Summary of the method: as §1

AgLsb4 = target: AgLsb4
Summary of the method: as §1

AgMyo5 = target: AgMyo5
Summary of the method: as §1

AgNbp2 = target: AgNbp2
Summary of the method: as §1

AgRvs167 = target: AgRvs167
Summary of the method: as §1

AgSho1 = target: AgSho1
Summary of the method: as §1

AgSla1-D1-D2 = target: AgSla1-D1-D2
Summary of the method: as §1

AgSla1-D3 = target: AgSla1-D3
Summary of the method: as §1

CaAbp1-D1 = target: CaAbp1-D1
Summary of the method: as §1

CaAbp1-D2 = target: CaAbp1-D2
Summary of the method: as §1

CaBbc1 = target: CaBbc1
Summary of the method: as §1

CaBem1-D1 = target: CaBem1-D1
Summary of the method: as §1

CaBzz1-D1 = target: CaBzz1-D1
Summary of the method: as §1

CaBzz1-D2 = target: CaBzz1-D2
Summary of the method: as §1

CaCyk3 = target: CaCyk3
Summary of the method: as §1

CaFus1 = target: CaFus1
Summary of the method: as §1

CaHof1 = target: CaHof1
Summary of the method: as §1

CaHse1 = target: CaHse1
Summary of the method: as §1

CaLsb1 = target: CaLsb1
Summary of the method: as §1

CaLsb4 = target: CaLsb4
Summary of the method: as §1

CaMyo5 = target: CaMyo5
Summary of the method: as §1

CaNbp2 = target: CaNbp2
Summary of the method: as §1

CaRvs167 = target: CaRvs167
Summary of the method: as §1

CaRvs167-3 = target: CaRvs167-3
Summary of the method: as §1

CaSho1 = target: CaSho1
Summary of the method: as §1

CaSla1-D1-D2 = target: CaSla1-D1-D2
Summary of the method: as §1

CaSla1-D3 = target: CaSla1-D3
Summary of the method: as §1

ScAbp1 = target: ScAbp1
Summary of the method: as §1

ScBbc1 = target: ScBbc1
Summary of the method: as §1

ScBem1-D1 = target: ScBem1-D1
Summary of the method: as §1

ScBzz1-D1 = target: ScBzz1-D1
Summary of the method: as §1

ScBzz1-D2 = target: ScBzz1-D2
Summary of the method: as §1

ScCyk3 = target: ScCyk3
Summary of the method: as §1

ScFus1 = target: ScFus1
Summary of the method: as §1

ScHof1 = target: ScHof1
Summary of the method: as §1

ScHse1 = target: ScHse1
Summary of the method: as §1

ScLsb1 = target: ScLsb1
Summary of the method: as §1

ScLsb2 = target: ScLsb2
Summary of the method: as §1

ScLsb3 = target: ScLsb3
Summary of the method: as §1

ScLsb4 = target: ScLsb4
Summary of the method: as §1

ScMyo3 = target: ScMyo3
Summary of the method: as §1

ScMyo5 = target: ScMyo5
Summary of the method: as §1

ScNbp2 = target: ScNbp2
Summary of the method: as §1

ScPex13 = target: ScPex13
Summary of the method: as §1

ScRvs167 = target: ScRvs167
Summary of the method: as §1

ScSho1 = target: ScSho1
Summary of the method: as §1

ScSla1-D1-D2 = target: ScSla1-D1-D2
Summary of the method: as §1

ScSla1-D3 = target: ScSla1-D3
Summary of the method: as §1

SpAbp1-D1 = target: SpAbp1-D1
Summary of the method: as §1

SpBbc1 = target: SpBbc1
Summary of the method: as §1

SpBzz1-D1 = target: SpBzz1-D1
Summary of the method: as §1

SpBzz1-D2 = target: SpBzz1-D2
Summary of the method: as §1

SpCyk3 = target: SpCyk3
Summary of the method: as §1

SpHof1 = target: SpHof1
Summary of the method: as §1

SpHof1-2 = target: SpHof1-2
Summary of the method: as §1

SpHof1-3 = target: SpHof1-3
Summary of the method: as §1

SpHse1 = target: SpHse1
Summary of the method: as §1

SpLsb1 = target: SpLsb1
Summary of the method: as §1

SpLsb4 = target: SpLsb4
Summary of the method: as §1

SpMyo1 = target: SpMyo1
Summary of the method: as §1

SpNbp2 = target: SpNbp2
Summary of the method: as §1

SpPex13 = target: SpPex13
Summary of the method: as §1

SpRvs167 = target: SpRvs167
Summary of the method: as §1

SpSla1-D1-D2 = target: SpSla1-D1-D2
Summary of the method: as §1

SpSla1-D3 = target: SpSla1-D3
Summary of the method: as §1

B1: unnamed (peptide)
chain: KMSRSPPRPPSLKII
- SPOT peptide array binding signal intensity (AgAbp1): 329
- SPOT peptide array binding signal intensity (AgBbc1): 145
- SPOT peptide array binding signal intensity (AgBem1-D1): 707
- SPOT peptide array binding signal intensity (AgBzz1-D1): 85.5
- SPOT peptide array binding signal intensity (AgBzz1-D2): 35
- SPOT peptide array binding signal intensity (AgCyk3): 4
- SPOT peptide array binding signal intensity (AgFus1): 180
- SPOT peptide array binding signal intensity (AgHof1): 17
- SPOT peptide array binding signal intensity (AgHse1): 99
- SPOT peptide array binding signal intensity (AgLsb1): 20
- SPOT peptide array binding signal intensity (AgLsb4): ≤ 0
- SPOT peptide array binding signal intensity (AgMyo5): 10.5
- SPOT peptide array binding signal intensity (AgNbp2): 1350
- SPOT peptide array binding signal intensity (AgRvs167): 4.5
- SPOT peptide array binding signal intensity (AgSho1): 228
- SPOT peptide array binding signal intensity (AgSla1-D1-D2): 25
- SPOT peptide array binding signal intensity (AgSla1-D3): 9.25
- SPOT peptide array binding signal intensity (CaAbp1-D1): 734
- SPOT peptide array binding signal intensity (CaAbp1-D2): 1170
- SPOT peptide array binding signal intensity (CaBbc1): 564
- SPOT peptide array binding signal intensity (CaBem1-D1): 83
- SPOT peptide array binding signal intensity (CaBzz1-D1): 1880
- SPOT peptide array binding signal intensity (CaBzz1-D2): 466
- SPOT peptide array binding signal intensity (CaCyk3): 36
- SPOT peptide array binding signal intensity (CaFus1): 974
- SPOT peptide array binding signal intensity (CaHof1): 0.5
- SPOT peptide array binding signal intensity (CaHse1): 58.5
- SPOT peptide array binding signal intensity (CaLsb1): 2.5
- SPOT peptide array binding signal intensity (CaLsb4): 588
- SPOT peptide array binding signal intensity (CaMyo5): 44.5
- SPOT peptide array binding signal intensity (CaNbp2): 1320
- SPOT peptide array binding signal intensity (CaRvs167): 68
- SPOT peptide array binding signal intensity (CaRvs167-3): ≤ 0
- SPOT peptide array binding signal intensity (CaSho1): 939
- SPOT peptide array binding signal intensity (CaSla1-D1-D2): 337
- SPOT peptide array binding signal intensity (CaSla1-D3): 258
- SPOT peptide array binding signal intensity (ScAbp1): 178
- SPOT peptide array binding signal intensity (ScBbc1): 69.5
- SPOT peptide array binding signal intensity (ScBem1-D1): 8
- SPOT peptide array binding signal intensity (ScBzz1-D1): 57
- SPOT peptide array binding signal intensity (ScBzz1-D2): 25.5
- SPOT peptide array binding signal intensity (ScCyk3): 5
- SPOT peptide array binding signal intensity (ScFus1): 463
- SPOT peptide array binding signal intensity (ScHof1): 0.75
- SPOT peptide array binding signal intensity (ScHse1): 99.5
- SPOT peptide array binding signal intensity (ScLsb1): 39.8
- SPOT peptide array binding signal intensity (ScLsb2): 18
- SPOT peptide array binding signal intensity (ScLsb3): 742
- SPOT peptide array binding signal intensity (ScLsb4): 142
- SPOT peptide array binding signal intensity (ScMyo3): 142
- SPOT peptide array binding signal intensity (ScMyo5): 47.2
- SPOT peptide array binding signal intensity (ScNbp2): 2300
- SPOT peptide array binding signal intensity (ScPex13): 464
- SPOT peptide array binding signal intensity (ScRvs167): 123
- SPOT peptide array binding signal intensity (ScSho1): 634
- SPOT peptide array binding signal intensity (ScSla1-D1-D2): 653
- SPOT peptide array binding signal intensity (ScSla1-D3): 270
- SPOT peptide array binding signal intensity (SpAbp1-D1): 177
- SPOT peptide array binding signal intensity (SpBbc1): 6.75
- SPOT peptide array binding signal intensity (SpBzz1-D1): 1270
- SPOT peptide array binding signal intensity (SpBzz1-D2): 79.2
- SPOT peptide array binding signal intensity (SpCyk3): 9
- SPOT peptide array binding signal intensity (SpHof1): 19.5
- SPOT peptide array binding signal intensity (SpHof1-2): 27
- SPOT peptide array binding signal intensity (SpHof1-3): 139
- SPOT peptide array binding signal intensity (SpHse1): 70
- SPOT peptide array binding signal intensity (SpLsb1): 9.75
- SPOT peptide array binding signal intensity (SpLsb4): 1060
- SPOT peptide array binding signal intensity (SpMyo1): 224
- SPOT peptide array binding signal intensity (SpNbp2): 146
- SPOT peptide array binding signal intensity (SpPex13): 17
- SPOT peptide array binding signal intensity (SpRvs167): 92.3
- SPOT peptide array binding signal intensity (SpSla1-D1-D2): 17
- SPOT peptide array binding signal intensity (SpSla1-D3): 138
